Measurements taken from PubChem BioAssay AID489017 (The Scripps Research Institute Molecular Screening Center, 2010).
Unmarked numbers belong to inactive results. How the calls were made is not given here.

Tested on: Phorbol Ester
Test: off-target binding and CYP450 inhibition panel, profiling panel, selectivity assay for S1P4 antagonist project, biochemical, Ricerca HitProfilingScreen (AID 489017)
Details: Ricerca receptor/enzyme binding panel plus CYP450, at 10 µM, active compounds read high

**Q.** With `CCc1cccc(CC)c1NC(=O)c1ccc(-c2cc(Cl)ccc2Cl)o1` as the compound, how does the inhibition read?
**A.** Its inhibition is -12%.
